Among all 52,000 compounds or so, about 4,300 (8.3%) were called active. Shown is part of a subset that was picked to be rich in actives. Unmarked numbers belong to inactive results. Rule as the data show it: active = survival mostly below about 52% (no sharp cut-off); inactive = mostly above about 56%.

For this test, the system named is DeltatarO mutant. The test can be described thus: S. aureus survival, RN4220 and DeltatarO strains – OD600, teichoic acid synthesis inhibitors, primary screen (AID 463173). The conditions noted are these: S. aureus RN4220 wild type/DeltatarO growth, OD600, 18 h, stronger effect = lower value, screened at 18.75 µg/mL (by protocol).
On to `COc1ccc(C(=O)OCc2cc(=O)n3nc(-c4cccs4)sc3n2)cc1`, for which the survival was 60%.

With `O=C(CNC(=O)c1ccccc1Cl)OCc1cc(=O)n2nc(C3CC3)sc2n1`, the survival is 78%.

As to `Cc1ccc(NC(=O)COc2ccc(-c3nn(C)c(=O)c4ccccc34)cc2)c(C)c1`, the survival was 73%.

Take `CCCN1CCN(C(=O)Cn2c(-c3cccs3)cc3ccccc32)CC1`: the survival was 95%.

As to `O=C(Cc1cccs1)NC1CC(=O)N(c2ccc(Cl)cc2)C1` (stereo unspecified), the survival was 67%.

With `Cc1nc2ccn(Cc3cccs3)c(=O)c2cc1C(=O)N1CCN(c2ccccc2)CC1`, the survival was 83%.

Consider `COC(=O)c1ccc(NC(=O)CSc2n[nH]c(-c3ccccc3)n2)cc1`, for which the survival is 88%.

Take `CC(C)(C)NC(=O)c1oc2ccccc2c1NC(=O)c1ccc(F)cc1`: the survival was 71%.

For `N#C/C(=C\c1ccc(-c2ccc(Cl)c(C(=O)O)c2)o1)c1nc2ccccc2[nH]1`, the survival is 55% (active).

With `CCOC(=O)c1cc(OC(=O)c2ccc(OC)cc2)n(-c2ccccc2)n1`, the survival was 59% (active).

As for `O=C(CN1C(=O)CSc2ccc(S(=O)(=O)N3CCCCC3)cc21)NCc1ccc(F)cc1Cl`, the survival was 79%.

As to `CC(C)NC(=O)c1ccc(NC(=O)N2CCCCc3ccccc32)cc1`, the survival is 70%.

Regarding `Cc1ccc(Nc2ccc(N3CCN(C(=O)c4cccc([N+](=O)[O-])c4)CC3)nn2)cc1`, the survival is 85%.

Regarding `Cc1cc(C)c(NC(=O)C(=O)NCCc2csc(-c3ccc(F)cc3)n2)c(C)c1`, the survival is 67%.

As for `Clc1ccc(CNc2nc3ccccc3c3nc(-c4cccnc4)nn23)cc1`, the survival is 80%.

On to `COc1ccc(C(=O)N(Cc2ccc(C(C)C)cc2)C2CCS(=O)(=O)C2)cc1` (stereo unspecified), for which the survival was 62%.

On to `COc1ccc(CNC(=O)Nc2ccc3c(c2)N(C)C(=O)c2ccccc2S3)cc1OC`, for which the survival is 61%.

In the case of `COc1nc(-c2ccccc2)ccc1-c1noc(-c2ccccc2Br)n1`, the survival is -1% (active).

On to `COc1cc(NC(=O)CC(c2cccs2)N2Cc3ccccc3C2=O)cc(OC)c1OC` (stereo unspecified), for which the survival was 49%.

With `CCOC(=O)c1ccccc1NC(=O)Cc1c(C(=O)O)c(C)cn1C`, the survival was 17% (active).

As for `COc1cccc(CNC(=O)c2cc(=O)[nH]c3ccc(S(=O)(=O)N4CCCC4)cc23)c1`, the survival is 60%.

With `O=C(CCS(=O)(=O)c1ccc(Br)s1)Nc1c(F)cccc1F`, the survival is 128%.

For `Nc1ncc(Cc2ccccc2)s1`, the survival was 75%.

With `COc1ccc2nc(NS(=O)(=O)c3ccc(C)cc3)c(Nc3cc(Cl)ccc3OC)nc2c1`, the survival is 22% (active).

Turning to `O=C(c1cc2c(s1)-c1ccccc1OC2)N1CCN(c2ccc(F)cc2)CC1`, the survival was 59%.

As to `COc1ccc(NC(=O)CSc2nc(-c3ccco3)cc(C(F)(F)F)n2)c(OC)c1`, the survival was 56%.

`CCOc1ccccc1CC1C(=O)Nc2ccc(Br)cc21` (stereo unspecified): the survival was 59%.

As for `CCn1c(=O)n(CC)c2cc(N3CCCCC3)c(NC(=O)Nc3ccccc3C(F)(F)F)cc21`, the survival was 101%.

For `COc1ccc(C2C=C(c3ccccc3)Nc3nc(NS(=O)(=O)c4ccc(Cl)cc4)nn32)cc1` (stereo unspecified), the survival is 3% (active).

In the case of `N#CCN(CC#N)C(=O)Cc1cccs1`, the survival is 102%.

Consider `COc1ccc(-c2nc(CSCC(=O)NCCc3ccc(OC)c(OC)c3)c(C)o2)cc1`, for which the survival is 79%.

Turning to `Cc1ccc(Cl)cc1NC(=O)CCc1c(C)nc2c3cccnc3nn2c1C`, the survival is 103%.

`N#CCCCn1c(=O)oc2ccccc21`: the survival was 100%.

In the case of `CCC(C)NC(=O)c1sc2nc3n(c(=O)c2c1C)CCC3` (stereo unspecified), the survival is 93%.

Consider `CCn1c2ccccc2c2cc(CN3CCN(Cc4ccc(Br)cc4)CC3)ccc21`, for which the survival was -1% (active).

Turning to `Cc1c(C(=O)Nc2ccccc2F)sc2ncnc(N(C)C3CCCCC3)c12`, the survival was 37% (active).

On to `CCc1ccc2oc(-c3ccc(C)c(NC(=O)Cc4ccccc4)c3)nc2c1`, for which the survival was 145%.

With `COc1ccc(Cl)cc1NC(=O)CN(c1cccc(C)c1C)S(=O)(=O)c1ccccc1`, the survival is 72%.

With `CCOC(=O)C(C)NC(=O)c1cc2c(=O)[nH]c3ccc(C)cc3c2s1` (stereo unspecified), the survival was 57%.

As for `CCOc1ccccc1CNC(=O)c1ccc2c(c1)sc1nc(-c3ccccc3)cn12`, the survival was 67%.

Take `COc1ccc(OCCCCn2c(C3CC(=O)N(c4cccc(Cl)c4)C3)nc3ccccc32)cc1` (stereo unspecified): the survival was 86%.

As for `Cn1c(NCc2cccc(Cl)c2)nc2ccccc21`, the survival is 104%.

As for `Cc1ccc(OCC(=O)NCC(=O)OCc2cc(=O)n3nc(C(C)C)sc3n2)cc1`, the survival is 97%.

Consider `Cc1cccc(-c2noc(CN(C(=O)c3ccc(C)c(C)c3)C(C)C)n2)c1`, for which the survival is -3% (active).

`Cc1ccc(C)c(-c2nc(Cn3c(=O)cc(-c4ccccc4)c4c(C)nn(C)c43)c(C)o2)c1`: the survival is 130%.

In the case of `Cc1ccc(C(=O)O)cc1Nc1nc2ccccc2n2nnnc12`, the survival was 82%.

Consider `CCc1ccc(NC(=O)CSc2nc3ccccc3c(=O)n2CCNC(C)=O)cc1`, for which the survival was 87%.

For `Cc1cccc(C(=O)Nc2ccc(OCc3cc(=O)n4ccsc4n3)cc2)c1`, the survival was 101%.

Consider `COc1ccc(-c2ccc3c(N)c(C(=O)NCc4ccc(C)cc4)sc3n2)cc1`, for which the survival was 69%.

As for `CCOC(=O)Cn1c(=O)n(CC2CCCO2)c2nc(-c3ccc(OCC)cc3)nc(C(N)=O)c21` (stereo unspecified), the survival is -2% (active).

Consider `Cc1ccc(Cl)cc1N1CCN(C(=O)C2CCN(S(=O)(=O)c3cn(C)cn3)CC2)CC1`, for which the survival was 98%.

For the molecule `CNC(=O)C1CCC(Cn2c(=O)c3sccc3n(Cc3cc(C)ccc3C)c2=O)CC1` (stereo unspecified), the survival was 47% (active).

Consider `CCC1CCCCN1S(=O)(=O)c1cc2c(cc1C)NC(=O)CO2` (stereo unspecified), for which the survival is 105%.

As to `Cc1ccc(S(=O)(=O)N2CCCc3cc(NS(=O)(=O)c4cccc(Cl)c4)ccc32)cc1`, the survival is 68%.

Take `Cc1ccc(Cl)cc1NC(=O)CSC1=Nc2ccccc2C2=NC(Cc3ccccc3)C(=O)N12` (stereo unspecified): the survival was 71%.

`O=c1[nH]c2ccc(N=Cc3ccccc3C(F)(F)F)cc2[nH]1`: the survival is 71% (active).

`CCOC(=O)c1cc2oc(C)cc2n1CC(=O)NC1CC1`: the survival is 86%.

Regarding `CCc1ccc(CNC(=O)c2ccc3nc(SCc4ccc(F)cc4)n(C)c3c2)cc1`, the survival was 94%.

`CCOC(=O)c1cnc2c(Cl)cc(Cl)cc2c1Nc1cc(C(=O)O)ccc1C`: the survival was 60%.

For the molecule `CCOC(=O)c1ccc(NC(=O)Cn2nc(SC)c(S(=O)(=O)c3ccc(Cl)cc3)c2N)cc1`, the survival was 99%.

As to `CCOc1ccc(CNC(=O)c2cnc3sc(N4CCC(C)CC4)nn3c2=O)cc1OC`, the survival was 74%.

Regarding `O=C(NC1CC(=O)N(c2cccc(F)c2)C1)c1ccc(S(=O)(=O)N2CCCC2)cc1` (stereo unspecified), the survival was 68%.

`Cc1cc(C)cc(NC(=O)CSc2nc(=O)[nH]c3c2CCC3)c1`: the survival was 112%.

For `CC(C)(Cc1ccc(O)cc1)NC(=O)c1ccccc1`, the survival was 86%.

In the case of `CC(C)OCCCNC(=O)c1ccc2c(c1)N(Cc1c(F)cccc1Cl)C(=O)c1ccccc1S2`, the survival was 76%.

In the case of `Cc1cc(-c2ccccc2)n2nc(-c3cccc(Br)c3)cc2n1`, the survival was 14% (active).

The values are drawn from PubChem BioAssay AID463173 (ICCB-Longwood Screening Facility, Harvard Medical School, 2010).
